Laboratory results taken from PubChem BioAssay (Tox21).
Values joined by “and” are separate entries in the source; they are usually repeats but may differ in a detail not shown here. Equal entries are not always repeated. Inconclusive results are not listed. Entries that show only a call come without a potency. Where a structure was tested more than once in an assay, its records may differ in their call. Active and inactive are the calls of the source. Unless noted, calls come from the whole dose curve.

Tests used:
[1] = Nuclear factor erythroid 2-related factor 2/antioxidant responsive element (Nrf2/ARE) small molecule agonists: qHTS cell viability counter screen in human keratinocytes (AID 1919968; active = well fitted curve in the direction sought with a large enough effect in the repeat runs; an effect the other way counts as inactive or inconclusive; note: nearly all actives have a fitted effect of over 55% in size; note: potency is the fitted concentration of half-maximal effect)
Summary of the method: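 In human HaCaT keratinocytes stably expressing an ARE-driven luciferase, compound exposure lasted 23 h at 37 C under 5% CO2. Viable cells are quantified with a protease-based fluorogenic reagent (CellTiter-Fluor) read 1 h after addition.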

[2] = Nuclear factor erythroid 2-related factor 2/antioxidant responsive element (Nrf2/ARE) small molecule agonists: luciferase reporter gene qHTS assay in human keratinocytes (AID 1919969); note: nearly all actives have a fitted effect of over 35% in size; note: potency is the fitted concentration of half-maximal effect
[3] = molecular target: Gonadotropin-releasing hormone receptor (Homo sapiens) (UniProt P30968); assay: Human gonadotropin-releasing hormone receptor (GnRHR) small molecule agonists, calcium flux assay in GnRHR-HEK293 cells (AID 1920063); note: nearly all actives have a fitted effect of over 35% in size
Sequence of Gonadotropin-releasing hormone receptor (Homo sapiens) (P30968 whole entry, looked up): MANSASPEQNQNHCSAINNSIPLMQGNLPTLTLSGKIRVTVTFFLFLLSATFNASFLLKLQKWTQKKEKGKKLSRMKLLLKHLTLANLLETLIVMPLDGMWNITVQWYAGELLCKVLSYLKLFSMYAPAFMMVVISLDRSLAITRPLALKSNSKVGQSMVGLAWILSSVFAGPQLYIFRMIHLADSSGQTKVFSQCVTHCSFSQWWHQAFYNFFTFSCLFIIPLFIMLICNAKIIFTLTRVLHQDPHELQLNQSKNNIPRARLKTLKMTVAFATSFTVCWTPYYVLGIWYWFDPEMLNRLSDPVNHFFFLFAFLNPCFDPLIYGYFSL
Summary of the method: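 Intracellular calcium rise is the read-out: engineered human GnRHR HEK293 cells, dye-loaded, are exposed to DMSO-dissolved compounds and fluorescence at Ex/Em 480/540 is tracked for 3 min.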

[4] = molecular target: KiSS-1 receptor (Homo sapiens) (UniProt Q969F8); assay: Human kisspeptin (KISS1R) small molecule agonists, calcium flux assay in KISS1R-HEK293 cells (AID 1920064; active = well fitted curve in the direction sought with a large enough effect in the repeat runs; an effect the other way counts as inactive or inconclusive)
Sequence of KiSS-1 receptor (Homo sapiens) (Q969F8 whole entry, looked up): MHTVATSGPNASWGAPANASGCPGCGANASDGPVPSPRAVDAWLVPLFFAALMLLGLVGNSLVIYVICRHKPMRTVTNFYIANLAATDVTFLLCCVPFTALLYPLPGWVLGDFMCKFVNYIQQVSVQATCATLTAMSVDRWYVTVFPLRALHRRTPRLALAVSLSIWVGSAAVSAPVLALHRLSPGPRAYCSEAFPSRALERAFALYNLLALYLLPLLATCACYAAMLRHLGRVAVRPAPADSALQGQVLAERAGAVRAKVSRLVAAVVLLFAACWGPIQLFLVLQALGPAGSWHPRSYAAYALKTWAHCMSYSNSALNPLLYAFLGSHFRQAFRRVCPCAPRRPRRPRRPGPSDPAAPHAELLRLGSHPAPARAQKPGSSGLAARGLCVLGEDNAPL
Summary of the method: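 Concentration-response testing used 15 concentrations in triplicate on human KISS1R-expressing HEK293 cells. Calcium-dependent fluorescence (Ex/Em 480/540) was followed kinetically for 3 min after compound transfer.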

[5] = G protein-coupled receptor (GPCR) small molecule agonists, calcium flux assay: HEK293 wild type cell line counter screen (AID 1920065)
Summary of the method: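 Fluorescence intensity signals activation. After overnight (18 h) culture and a 1 h calcium dye load at 37 C, compounds are added by pin tool and the plate read at 480/540 nm for 3 min in 1 s steps.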

[6] = p53 small molecule agonists, cell-based qHTS assay with human liver microsomes (AID 1963577);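 note: p53 response element beta-lactamase reporter cells with liver microsomes plus NADPH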
Summary of the method: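 HLM-supplemented p53RE-bla reporter assay: 16 h compound exposure at 37 C, microsomes and NADPH each 0.5 mg/mL final, read by fluorescence intensity.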

[7] = p53 small molecule agonists, cell-based qHTS assay with rat liver microsomes (AID 1963578)
Summary of the method: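 Quantitative HTS of the Tox21 10K library: p53RE-bla cells, rat liver microsomes plus NADPH at 0.5 mg/mL final each, 16 h at 37 C, beta-lactamase fluorescence detection.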

[8] = p53 small molecule agonists, cell-based qHTS assay with human liver microsomes: qHTS cell viability counter screen (AID 1963579); note: nearly all actives have a fitted effect of over 45% in size; note: potency is the fitted concentration of half-maximal effect
Summary of the method: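 Viability of p53RE-bla cells is measured as CellTiter-Glo luminescence following a 16 h, 37 C incubation with compound, liver microsomes from human donors and NADPH.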

[9] = p53 small molecule agonists, cell-based qHTS assay: qHTS cell viability counter screen (AID 1963581); note: nearly all actives have a fitted effect of over 45% in size
Summary of the method: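 Luminescence from CellTiter-Glo, reflecting ATP content, serves as the cytotoxicity measure; it is taken after the 2 h reporter substrate step in HCT-116 p53RE-bla cells dosed for 16 h at 37 C.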

[10] = p53 small molecule agonists, cell-based qHTS assay (AID 1963582; active = well fitted activation curve with a large enough effect in the signal ratio in the repeat runs, not every such curve was filed as active; the % refers to the signal ratio)
Summary of the method: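 After plating, p53RE-bla cells sat 5 h in the incubator; compounds or DMSO vehicle were pinned in; a 16 h incubation at 37 C followed; FRET substrate was added and, 2 h later at RT, fluorescence was measured.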

[11] = molecular target: 5-hydroxytryptamine receptor 2A (Homo sapiens) (UniProt P28223); assay: 5-hydroxytryptamine receptor 2A (HTR2A) small molecule antagonists, cell-based qHTS assay (AID 1963586); note: nearly all actives have a fitted effect of over 45% in size
Sequence of 5-hydroxytryptamine receptor 2A (Homo sapiens) (P28223 whole entry, looked up): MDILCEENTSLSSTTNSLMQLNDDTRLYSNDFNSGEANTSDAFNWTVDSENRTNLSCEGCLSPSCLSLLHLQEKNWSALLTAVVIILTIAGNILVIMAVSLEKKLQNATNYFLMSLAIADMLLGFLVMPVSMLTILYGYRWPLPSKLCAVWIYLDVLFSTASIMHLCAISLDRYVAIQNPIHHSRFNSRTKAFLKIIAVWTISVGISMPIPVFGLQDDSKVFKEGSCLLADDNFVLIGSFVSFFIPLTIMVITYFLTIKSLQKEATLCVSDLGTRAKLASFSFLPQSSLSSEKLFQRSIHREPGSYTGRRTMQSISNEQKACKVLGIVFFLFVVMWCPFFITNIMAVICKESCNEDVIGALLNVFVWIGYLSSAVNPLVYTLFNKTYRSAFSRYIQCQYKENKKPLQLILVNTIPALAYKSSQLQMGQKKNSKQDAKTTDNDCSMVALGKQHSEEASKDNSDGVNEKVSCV
Summary of the method: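 CHO cells stably expressing human HTR2A were plated for 18 h at 37 C, then loaded with calcium dye for 1 h. Compounds were preincubated 5 min at room temperature before DOI (4 nM solution) was added. Kinetic fluorescence was read for 3 min.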

[12] = molecular target: 5-hydroxytryptamine receptor 2A (Homo sapiens) (UniProt P28223); assay: 5-hydroxytryptamine receptor 2A (HTR2A) small molecule agonists, cell-based qHTS assay (AID 1963587); note: nearly all actives have a fitted effect of over 30% in size; note: potency is the fitted concentration of half-maximal effect
Summary of the method: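 HTR2A-CHO cells, plated 18 h at 37 C/5% CO2, dye-loaded 1 h at 37 C; compounds in DMSO added by pin tool (agonist mode). Intracellular calcium flux read as kinetic fluorescence on FDSS over 2 min at 1 s intervals.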

[13] = molecular target: Muscarinic acetylcholine receptor M1 (Homo sapiens) (UniProt P11229); assay: Cholinergic receptor muscarinic 1 (CHRM1) small molecule antagonists, cell-based qHTS assay (AID 1963588); note: nearly all actives have a fitted effect of over 40% in size
Sequence of Muscarinic acetylcholine receptor M1 (Homo sapiens) (P11229 whole entry, looked up): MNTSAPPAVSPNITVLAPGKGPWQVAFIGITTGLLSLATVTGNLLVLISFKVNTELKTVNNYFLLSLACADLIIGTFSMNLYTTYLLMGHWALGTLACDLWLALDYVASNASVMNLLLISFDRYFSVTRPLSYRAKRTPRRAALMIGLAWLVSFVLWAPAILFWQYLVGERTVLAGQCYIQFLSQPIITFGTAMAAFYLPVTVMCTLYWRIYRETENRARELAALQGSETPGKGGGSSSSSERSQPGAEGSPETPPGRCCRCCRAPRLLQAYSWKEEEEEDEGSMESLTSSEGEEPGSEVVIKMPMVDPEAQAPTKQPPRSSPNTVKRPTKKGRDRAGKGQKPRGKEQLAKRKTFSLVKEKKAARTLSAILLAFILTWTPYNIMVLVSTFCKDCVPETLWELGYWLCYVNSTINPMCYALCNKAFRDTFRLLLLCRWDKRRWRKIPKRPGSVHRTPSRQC
Summary of the method: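 Compounds were tested at 15 concentrations in three independent runs. Dye-loaded CHRM1-CHO cells were exposed 5 min at room temperature before stimulation by acetylcholine added at 50nM. Intracellular calcium was read kinetically on FDSS for 3 min.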

[14] = molecular target: Muscarinic acetylcholine receptor M1 (Homo sapiens) (UniProt P11229); assay: Cholinergic receptor muscarinic 1 (CHRM1) small molecule agonists, cell-based qHTS assay (AID 1963589); note: nearly all actives have a fitted effect of over 35% in size
Summary of the method: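 Fluorescent calcium dye reports M1 activation in stably transfected CHO cells. Compounds, 15 concentrations, added after 1 h dye loading at 37 C; kinetic reading at 1 sec intervals.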

[15] = cAMP Responsive Elements (CRE) small molecule agonists, cell-based qHTS assay (AID 1963590)
Summary of the method: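 Compound exposure lasted 3 h at 37 C/5% CO2 in CRE-bla HEK 293T cells grown in assay medium with 10% dialyzed FBS and 25 mM HEPES. Reporter signal came from LiveBLAzer B/G FRET substrate, 2 h, room temperature.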

[16] = cAMP Responsive Elements (CRE) small molecule antagonists, cell-based qHTS assay (AID 1963591; active = well fitted inhibition curve with a large enough effect in the signal ratio in the repeat runs, not every such curve was filed as active; the % refers to the signal ratio)
Summary of the method: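 Stimulation used NKH477 at a final 0.25 uM for 3 h in compound-treated CRE-bla HEK293T cells, seeded 18 h beforehand. Reporter activity was measured with LiveBLAzer B/G FRET substrate after 2 h at room temperature.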

[17] = molecular target: Beta-2 adrenergic receptor (Homo sapiens) (UniProt P07550); assay: Adrenergic beta2 receptor (ADRB2) small molecule antagonists, cell-based qHTS assay (AID 1963592); note: series mostly up to about 92 µM; nearly all actives have a fitted effect of over 50% in size
Sequence of Beta-2 adrenergic receptor (Homo sapiens) (P07550 whole entry, looked up): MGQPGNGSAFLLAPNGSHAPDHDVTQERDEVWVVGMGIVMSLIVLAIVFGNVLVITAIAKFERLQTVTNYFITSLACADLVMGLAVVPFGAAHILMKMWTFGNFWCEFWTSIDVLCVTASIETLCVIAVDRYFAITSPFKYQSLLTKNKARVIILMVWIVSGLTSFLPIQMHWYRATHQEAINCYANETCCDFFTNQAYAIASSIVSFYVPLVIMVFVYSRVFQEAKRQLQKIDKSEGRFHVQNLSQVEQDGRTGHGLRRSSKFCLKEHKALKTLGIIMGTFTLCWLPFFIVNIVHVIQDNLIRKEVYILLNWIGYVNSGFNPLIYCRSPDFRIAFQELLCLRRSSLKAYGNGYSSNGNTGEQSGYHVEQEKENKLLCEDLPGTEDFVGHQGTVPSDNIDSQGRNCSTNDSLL
Summary of the method: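 Assay format: CHO-ADRB2 cells, 18-20hr seeding at 37C/5% CO2, then compound plus 1nM isoproterenol agonist mix for 0.5hr RT. Homogeneous time-resolved fluorescence cAMP detection after 1hr, expressed as 665/615 nm ratio.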

[18] = molecular target: D(2) dopamine receptor (Homo sapiens) (UniProt P14416); assay: Dopamine D2 receptor (DRD2) small molecule agonists, cell-based qHTS assay (AID 1963594); note: nearly all actives have a fitted effect of over 35% in size
Sequence of D(2) dopamine receptor (Homo sapiens) (P14416 whole entry, looked up): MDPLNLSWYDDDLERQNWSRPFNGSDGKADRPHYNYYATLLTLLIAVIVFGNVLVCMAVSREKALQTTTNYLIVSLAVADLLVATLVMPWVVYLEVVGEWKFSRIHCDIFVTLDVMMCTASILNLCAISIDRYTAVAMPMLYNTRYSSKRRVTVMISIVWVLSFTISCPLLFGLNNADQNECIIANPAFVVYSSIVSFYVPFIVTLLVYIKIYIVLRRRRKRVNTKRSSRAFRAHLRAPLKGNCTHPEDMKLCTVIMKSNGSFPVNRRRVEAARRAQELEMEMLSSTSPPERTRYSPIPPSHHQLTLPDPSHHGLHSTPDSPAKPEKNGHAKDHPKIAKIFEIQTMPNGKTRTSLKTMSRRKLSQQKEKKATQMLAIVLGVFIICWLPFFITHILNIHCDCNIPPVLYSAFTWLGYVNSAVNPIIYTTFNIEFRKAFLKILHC
Summary of the method: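 HEK293 cells stably expressing DRD2 were cultured 24 h at 37 C, then given Ro20-1724 (0.1 mM final) and compounds for 10 min at room temperature. NKH477 (200nM) was then added for 30 min. cAMP was read by HTRF.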

[19] = molecular target: D(2) dopamine receptor (Homo sapiens) (UniProt P14416); assay: Dopamine D2 receptor (DRD2) small molecule antagonists, cell-based qHTS assay (AID 1963595; active = well fitted inhibition curve with a large enough effect in the signal ratio in the repeat runs, with a control signal flat; the % refers to the signal ratio)
Summary of the method: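 Antagonism was scored as restored cAMP in HEK293-DRD2 cells. These cells were stimulated with 200 nM NKH477 and 12 nM quinpirole for 30 min at room temperature, in the presence of 0.1 mM Ro20-1724.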

[20] = molecular target: Beta-2 adrenergic receptor (Homo sapiens) (UniProt P07550); assay: Adrenergic beta2 receptor (ADRB2) small molecule agonists, cell-based qHTS assay (AID 1963593);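 note: CHO cells stably overexpressing human ADRB2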
Summary of the method: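 CHO cells stably over-expressing ADRB2 were plated overnight at 37C, then dosed with compounds plus a stimulation mix containing 100uM IBMX and 25uM Ro-20-1724 for 0.5hr at room temperature. cAMP was measured by HTRF competition, 1hr.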

Row | SMILES | Potency [1] | Potency [2] | Potency [3] | Potency [4] | Potency [5] | Potency [6] | Potency [7] | Potency [8] | Potency [9] | Potency [10] | Potency [11] | Potency [12] | Potency [13] | Potency [14] | Potency [15] | Potency [16] | Potency [17] | Potency [18] | Potency [19] | Potency [20]
1 | CN1C(CCl)Nc2cc(Cl)c(S(N)(=O)=O)cc2S1(=O)=O (centres undefined) | inactive | inactive | inactive | inactive | inactive | inactive | inactive | inactive | inactive | inactive | inactive | inactive | inactive | inactive | inactive | inactive | inactive | inactive | inactive | –
2 | CCO/C([O-])=N/c1c[n+](N2CCOCC2)no1 | inactive | inactive | inactive | inactive | inactive | inactive | inactive | inactive | inactive | inactive | inactive | inactive | inactive | inactive | inactive | inactive | inactive | inactive | inactive | inactive
3 | CN(C)C(=S)SC(=S)N(C)C | 1.11 µM (active) and 1.09 µM (active) | inactive | inactive | inactive | inactive | inactive | inactive | 41.8 µM (active) and inactive | inactive | inactive | inactive | 50.2 µM (active) and inactive | inactive | inactive | inactive | – | – | inactive | inactive | inactive
4 | CCCCCCCC(=O)[O-].CCCCCCCC(=O)[O-].[Zn+2] | inactive | inactive | inactive | inactive | inactive | inactive | inactive | inactive | inactive | inactive | inactive | inactive | inactive | inactive | inactive | inactive | inactive | inactive | inactive | inactive
5 | O=c1cccc[nH]1 | inactive | inactive | inactive | inactive | inactive | inactive | inactive | inactive | inactive | inactive | inactive | inactive | inactive | inactive | inactive | inactive | inactive | inactive | inactive | inactive
6 | CCCCCCCCCCCCCCCCC | inactive | inactive | inactive | inactive | inactive | inactive | inactive | inactive | inactive | inactive | inactive | inactive | inactive | inactive | inactive | inactive | inactive | inactive | inactive | –
7 | CCOCCOCCOCCO | inactive | inactive | inactive | inactive | inactive | inactive | inactive | inactive | inactive | inactive | inactive | inactive | inactive | inactive | inactive | inactive | inactive | inactive | inactive | inactive
8 | NCCN1CCNC1=O | inactive | inactive | inactive | inactive | inactive | inactive | inactive | inactive | inactive | inactive | inactive | inactive | inactive | inactive | inactive | – | inactive | inactive | inactive | –
9 | COC(OC)OC | inactive | inactive | inactive | inactive | inactive | inactive | inactive | inactive | inactive | inactive | inactive | – | inactive | inactive | inactive | inactive | inactive | – | inactive | –
10 | Cc1c(O)cccc1C(=O)N[C@@H](CSc1ccccc1)[C@H](O)CN1C[C@H]2CCCC[C@H]2C[C@H]1C(=O)NC(C)(C)C | 11.9 µM (active) | inactive | inactive | inactive | inactive | inactive | inactive | inactive | – | – | – | – | – | – | – | – | – | inactive | inactive | –
11 | CC(=O)CCC(C)C | inactive | inactive | inactive | inactive | inactive | inactive | inactive | inactive | inactive | inactive | inactive | inactive | inactive | inactive | inactive | inactive | – | inactive | inactive | –
12 | O=[N+]([O-])c1cncn1CCN1CCOCC1 | inactive | inactive | inactive | inactive | inactive | inactive | inactive | inactive | inactive | inactive | inactive | inactive | inactive | – | inactive | inactive | – | inactive | inactive | inactive
13 | COCC(O)CO (centres undefined) | inactive | inactive | inactive | inactive | inactive | inactive | inactive | inactive | inactive | inactive | inactive | inactive | inactive | – | inactive | inactive | inactive | inactive | inactive | inactive
14 | COc1ccccc1/C=C/C=O | inactive | 54.5 µM (active) | inactive | inactive | inactive | inactive | inactive | inactive | inactive | inactive | inactive | inactive | inactive | inactive | inactive | inactive | inactive | inactive | inactive | –
15 | CC1(C)O[C@H]2CC(=O)OC[C@]23[C@H]2CC[C@@]4(C)[C@H](c5ccoc5)OC(=O)[C@H]5O[C@]54[C@]2(C)C(=O)C[C@@H]13 | inactive | inactive | inactive | inactive | inactive | inactive | inactive | inactive | inactive | inactive | inactive | inactive | inactive | inactive | inactive | inactive | inactive | inactive | inactive | –
